This is a sample that favours compounds with a hit; in the whole collection about 31% have one here.
CYP2C19 inhib – blockers of cytochrome P450 2C19 activity – biochemical, luminescence, ADME assay, primary screen; P33261; CYP2C19 Supersomes, luciferin-H EGE luminescence, 30 min; inhibition, % at 5 µM; hit rate 21% among 96,000; AID 778, 2007;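 active = CYP2C19 inhibition above a set limit at 5 µM in the primary screen, cut at about 50% in these data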;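 note: plate controls were negative control wells for no effect and 2.5 mM tranylcypromine positive control for full effect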
PLAP act – PLAP enzyme activators, biochemical, luminescence, HTS. purified PLAP enzyme, luminescent substrate read-out; active compounds read high. activation fold at 20 µM. hit rate 1.2% among 96,000. AID 696, 2007; in the data active = activation fold above about 2
Target sequence (P05187 whole entry, looked up): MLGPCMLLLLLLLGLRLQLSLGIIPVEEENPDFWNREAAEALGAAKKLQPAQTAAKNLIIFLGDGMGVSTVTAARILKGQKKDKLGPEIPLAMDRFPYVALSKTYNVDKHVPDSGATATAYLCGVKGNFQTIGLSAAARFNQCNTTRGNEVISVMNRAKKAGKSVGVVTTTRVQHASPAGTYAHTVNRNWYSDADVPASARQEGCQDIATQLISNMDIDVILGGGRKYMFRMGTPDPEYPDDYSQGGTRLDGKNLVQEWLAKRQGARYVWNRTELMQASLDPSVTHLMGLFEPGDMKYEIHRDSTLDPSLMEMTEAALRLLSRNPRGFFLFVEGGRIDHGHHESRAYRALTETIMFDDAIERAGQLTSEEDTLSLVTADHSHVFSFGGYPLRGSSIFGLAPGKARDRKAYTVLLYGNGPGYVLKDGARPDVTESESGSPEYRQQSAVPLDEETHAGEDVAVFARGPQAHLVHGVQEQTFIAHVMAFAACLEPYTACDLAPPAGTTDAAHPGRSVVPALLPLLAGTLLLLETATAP
CYP2C19 act – human CYP2C19 activators, primary screen, biochemical, luminescence | recombinant CYP2C19, luciferin-H EGE luminescence; active compounds read high; 0 = fully inhibited enzyme, 1 = untreated enzyme | activation factor at 5 µM | 96,000 tested, under 10 active;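 active = activation factor of at least 2 at 5 µM in the primary screen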;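 note: 0 = wells with 2.5 mM tranylcypromine and 1 = vehicle-only wells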
CYP2C9 activ – human CYP2C9 activators, primary screen, biochemical, luminescence; Cytochrome P450 2C9 (Homo sapiens), P11712; recombinant CYP2C9, luciferin-H conversion; active compounds read high; factor 1 = untreated enzyme, 0 = blocked; activation factor at 5 µM; hit rate 1.4% among 96,000;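 active = activation factor of 2 or more for CYP2C9 at a 5 µM dose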;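 note: 0 = sulfaphenazole-blocked wells and 1 = vehicle-only wells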
CYP2C9 inh – blockers of cytochrome P450 2C9 activity – biochemical, luminescence, ADME assay, primary screen. AID 777, 2007. CYP2C9 Supersomes, luciferin-H conversion. hit rate 20% among 96,000. inhibition, % at 5 µM;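 active = blocking of liver enzyme CYP2C9 beyond about 50% at 5 µM, limit read from the data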
The depositor's hits bear a star; . = not tested or not shown.

SMILES | CYP2C19 inhib | PLAP act | CYP2C19 act | CYP2C9 activ | CYP2C9 inh
O=C(CSc1ncn[nH]1)Nc1ccc2c(c1)OCCO2 | 27 | 0.9 | 0.7 | 0.8 | 24
CCOC(=O)COc1ccc(S(=O)(=O)Nc2ccc(C)cc2)cc1 | 20 | 1.2 | 0.8 | 0.4 | 59*
COC(=O)c1ccccc1NC(=O)CNc1cc(Cl)ccc1N1CCOCC1 | 84* | 1.7 | 0.2 | 0.1 | 94*
CC1(C)CC(=O)c2c(nc3ccccc3c2N)C1 | 16 | 0.9 | 0.8 | 1 | -1
O=C(CN1C(=O)C2(OCCCO2)c2ccccc21)NCCc1ccccc1 | 86* | 1 | 0.1 | 0.8 | 17
CC1=NN(C(=O)c2ccc(Br)cc2)C(O)(C(F)(F)OC(F)(F)F)C1 (stereo not given) | 53* | 1 | 0.5 | 0.8 | 24
OC(COCc1ccc(Cl)cc1)CN1CCN(CC(O)COCc2ccc(Cl)cc2)CC1 (stereo not given) | -12 | 1.6 | 1.1 | 1.1 | -6
Cc1ccc2nc3ccc(N4CCN(C)CC4)nn3c(=O)c2c1 | 21 | 1.1 | 0.8 | 1 | 2
COc1cccc(CNC(=O)Cn2nc(-c3ccc(Cl)cc3)ccc2=O)c1 | 55* | 1.4 | 0.5 | 0.2 | 77*
CCCCCC(=O)NC(=S)Nc1ccc(N2CCCCC2)c(Cl)c1 | 2 | 1.1 | 1 | 0.9 | 14
Cn1cnnc1SCc1ccc(C(=O)n2ncc(C#N)c2N)cc1 | -3 | 1.1 | 1 | 1 | -5
Cc1cccc(-n2c(SCC(=O)NCc3ccco3)nc3ccccc3c2=O)c1 | 16 | 0.9 | 0.8 | 0.5 | 47
CCOC(=O)C1=C(N)n2c(s/c(=C\c3cccnc3)c2=O)=C(C(=O)OCC)C1c1cccnc1 (stereo not given) | 63* | 1 | 0.4 | 0.3 | 70*
COC(=O)c1cnc(SC)nc1C | 24 | 0.9 | 0.8 | 0.9 | 5
O=C(Nc1ccc(Cl)c(Cl)c1)OCc1cnc(Cl)s1 | 14 | 1 | 0.9 | 0.9 | 13
O=C(Cn1cc([N+](=O)[O-])cn1)Nc1nc2ccccc2s1 | 12 | 1.1 | 0.9 | 0.9 | 5
COc1cccc(C2CC(=O)N3CN(c4cccc(Cl)c4C)CSC3=C2C#N)c1OC (stereo not given) | 8 | 1.3 | 0.9 | 0 | 97*
CCOC(=O)Cc1csc(NC(=O)CSc2ncnc3c2cnn3-c2ccccc2Cl)n1 | 70* | 1.5 | 0.3 | 0.1 | 90*
Cc1cccc(NC(=O)CCn2ccnc2C)c1 | 62* | 0.9 | 0.4 | 0.9 | 14
O=C(CC1NC(=O)NC1=O)Nc1ccccc1 (stereo not given) | 10 | 0.9 | 0.9 | 0.3 | 68*
CN(C)c1ccc(/C=N/Nc2ccc(-n3ccnc3)nn2)cc1 | 62* | 1.1 | 0.4 | 0.3 | 70*
COC(=O)C(Cc1cncn1COCc1ccccc1)NC(=O)OC(C)(C)C (stereo not given) | 36 | 1.2 | 0.6 | 0.8 | 25
CCC(C)NC(=O)CSc1nc2ccccc2c(=O)n1CCCC(=O)NCC1CCCO1 (stereo not given) | 8 | 1.2 | 0.9 | 0.6 | 43
C=CCn1c(SCC(=O)NCc2ccco2)nc2sc3c(c2c1=O)CCCC3 | 1 | 0.9 | 1 | 0.8 | 20
Cc1ccc(CCNC(=O)CN2C(=O)COc3ccccc32)cc1 | 89* | 0.9 | 0.1 | 0.4 | 59*
SMILES | CYP2C19 inhib | PLAP act | CYP2C19 act | CYP2C9 activ | CYP2C9 inh
Cc1cccc(C)c1OCC(O)Cn1c2ccccc2c2ccccc21 (stereo not given) | 49 | 0.9 | 0.5 | 0.2 | 75*
CN(CCO)c1c2c(nc3cc(-c4cccc(F)c4)nn13)CCCC2 | 32 | 1.2 | 0.7 | 0.4 | 56*
COC(=O)c1cc2ccsc2n1CC(=O)N(C)C1CCCCC1 | 33 | 1 | 0.7 | 0.9 | 12
CCN1C(=O)c2cccc3c(S(=O)(=O)NCc4cccnc4)ccc1c23 | 2 | 0.8 | 1 | 0.8 | 20
CCOc1ccc(-n2c(=S)sc3c(=O)[nH]c(SCC(=O)NC(C)CC)nc32)cc1 (stereo not given) | 11 | 1.4 | 0.9 | 0.2 | 78*
COc1ccc(NS(=O)(=O)c2ccc(O)c(C(=O)OCC(=O)N3CC(C)OC(C)C3)c2)cc1 (stereo not given) | 71* | 1.2 | 0.3 | 0.2 | 82*
CC(=O)Nc1ccc(S(=O)(=O)N(C)CC(=O)NC2=NCCS2)cc1 | -18 | 0.9 | 1.2 | 0.9 | 14
CSC1=NC(NCCCO)c2c(sc3c2CC(C)(C)OC3)N1 (stereo not given) | -11 | 1.2 | 1.1 | 0.8 | 16
Cn1c(Cn2nnc(-c3ccccc3)n2)nnc1SCc1ccccc1Cl | -10 | 1.1 | 1.1 | 0.4 | 64*
Cc1csc(=N)n1-c1ccc(Cl)cc1 | 30 | 0.8 | 0.7 | 0.8 | 22
Nc1ncn(C(=O)c2ccco2)n1 | -7 | 1 | 1.1 | 1 | -4
O=C(N/N=C/C=C/c1ccccc1)c1cnccn1 | -2 | 1.9 | 1 | 1.1 | -8
CC1=CCC(COC(=O)Nc2ccccc2)CC1 (stereo not given) | 46 | 1.1 | 0.5 | 0.9 | 8
COc1ccc(NC(=O)CCNC(=O)Cn2cnc3ccccc3c2=O)c(OC)c1 | 0 | 0.8 | 1 | 0.8 | 20
CCC(COC(=O)Nc1cccc(C)c1C)NC(=O)OCC(C)C (stereo not given) | 96* | 0.9 | 0 | 0.5 | 50
CC1(C)Cc2c(c(N3CCOCC3)nc3sc4c(NCc5ccccc5)nnnc4c23)CS1 | 57* | 1.4 | 0.4 | 0 | 98*
Cc1cccc(C)c1-n1nnnc1S(=O)(=O)Cc1ccccc1Cl | 42 | 0.8 | 0.6 | 0.2 | 83*
CCN1C(=O)/C(=C2/SC(C)=C(C)N2CC)SC1=S | 41 | 1 | 0.6 | 0.8 | 22
COc1ccc(Cc2nc(-c3cccs3)no2)cc1OC | 78* | 1.5 | 0.2 | 0.3 | 65*
O/C(=C\Sc1nnc(Cc2ccccc2)o1)c1ccc(F)cc1 | 36 | 1.1 | 0.6 | 0 | 96*
COc1ccccc1CCn1c(N)c(C#N)c2nc3ccccc3nc21 | 38 | 1.1 | 0.6 | 0.4 | 55*
CC12/C(=N/O)C3C4CC5C3/C(=N/O)C1C5C42 (stereo not given) | 9 | 0.9 | 0.9 | 0.9 | 8
COc1ccc(C(=O)CSc2nnc(-c3ccccn3)n2Cc2ccco2)cc1 | 29 | 1.3 | 0.7 | 0.3 | 66*
N#Cc1nc(-c2ccccc2Cl)oc1N1CCCCC1 | 86* | 1 | 0.1 | 0.2 | 81*
Cn1c(C(=O)N2CCN(C3CCCCC3)CC2)cc2c(=O)n(C)c3ccccc3c21 | -6 | 1.7 | 1.1 | 0.9 | 13
CN(Cc1ccco1)C(=O)Cn1c(=O)oc2cc(S(=O)(=O)NCc3ccccc3)ccc21 | 98* | 0.9 | 0 | 1 | 1
Cc1cccc(CS(=O)(=O)Cc2ccc(C(=O)NCCN3CCCCC3C)o2)c1 (stereo not given) | 6 | 1.5 | 0.9 | 0.8 | 19
